Assay results published in PubChem BioAssay (NCI).
This is part of a sample that, as a whole, favours compounds with a hit. Of some 83,000 tested, about 20% had one in any assay.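 The test compound was applied at a single concentration to cells in 96-well plates for 48 hours, and percent growth was recorded.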 Unmarked numbers belong to inactive results. Active and inactive are the calls of the source. The calls were made as follows: active = growth percent below 10; inactive = the rest.

Tests used:
Assay in all cases: NCI-60 one-dose screen, 48 h (100 = growth as untreated, 0 = no growth, -100 = all killed)
Conditions in all cases: 10 µM unless noted
HCT-15 colon = tested on: HCT-15 colon
HT29 colon = tested on: HT29 colon
SNB-75 CNS = tested on: SNB-75 CNS
SNB-19 CNS = tested on: SNB-19 CNS
U251 CNS = tested on: U251 CNS
PC-3 prostate = tested on: PC-3 prostate
SK-MEL-5 melanoma = tested on: SK-MEL-5 melanoma
UACC-62 melanoma = tested on: UACC-62 melanoma
LOX IMVI melanoma = tested on: LOX IMVI melanoma
SK-MEL-28 melanoma = tested on: SK-MEL-28 melanoma

Compound | growth (HCT-15 colon) | growth (HT29 colon) | growth (SNB-75 CNS) | growth (SNB-19 CNS) | growth (U251 CNS) | growth (PC-3 prostate) | growth (SK-MEL-5 melanoma) | growth (UACC-62 melanoma) | growth (LOX IMVI melanoma) | growth (SK-MEL-28 melanoma)
Cn1ccc(=O)nc1 | 24.1% | 20.6% | 104% | 84.6% | 77.8% | 69.6% | 99.3% | 74.8% | 76.8% | 109%
N#Cc1c(-c2ccccc2)nc(SCc2nnc(-c3ccc(Cl)cc3)o2)[nH]c1=O | 101% | 94.1% | 93.9% | 100% | 81% | 61.5% | 99.5% | 98.5% | 94.1% | 110%
Nc1nc(NC(=O)Nc2ccc(C(=O)O)cc2)nn1-c1ccc(S(N)(=O)=O)cc1 | 105% | 105% | 90.4% | 90.6% | 93.2% | 83.6% | 96.1% | 96.2% | 98.8% | 100%
C=C(C)[C@@H]1CC[C@]2(C(N)=O)CC[C@]3(C)[C@H](CC[C@@H]4[C@@]5(C)CC[C@H](OCCC#N)C(C)(C)[C@@H]5CC[C@]43C)[C@@H]12 | 80.9% | 84.7% | 85.9% | 81.2% | 87.7% | 68.8% | 93.3% | 67.1% | 87.1% | 92.8%
O=C1c2ccccc2C(=O)C1c1ccc(Br)cc1 | 92.7% | 101% | 65% | 104% | 95.8% | 97.9% | 107% | 98.3% | 88.9% | 98%
CN(Cc1cc(Br)cc(Br)c1O)Cc1cc(Br)cc(Br)c1O | 22.2% | 32.9% | 61.5% | 40.5% | 32.8% | 39.5% | 3.66% (active) | 18.8% | 34.6% | 74%
CC(C)(C)n1cc(-c2ccnc(NCCNS(=O)(=O)c3ccc(O)cc3)c2)c(-c2cccc(O)c2)n1 | 107% | 76.9% | 74.4% | 98.5% | 82.4% | 101% | 79.7% | 101% | 106% | 98.9%
O=C(N/N=C/c1cc(Cl)ccc1O)c1ccccc1Nc1ccnc(C(F)(F)F)c1 | 30.4% | 39.2% | 57.6% | 21% | 16.7% | 32.9% | 2.92% (active) | -12% (active) | 13.2% | 59.1%
Cc1ccc(Cl)cc1NC(=O)c1sc2nc3c(cc2c1N)C(=O)CCC3 | 45.9% | 28.8% | 48% | 68.1% | 59.1% | 55.8% | 27% | 53.1% | 68.1% | 67%
COc1ccc(CNc2c3ccccc3nc3ccccc23)c(OC)c1 | 26% | 13.8% | 64.5% | 33.5% | 41.8% | 47.1% | 70.3% | 54.5% | 17.7% | 69.3%
C=CC(=O)Nc1ccc(Oc2nccc(Nc3nnc(-c4ccc(C)cc4)s3)n2)cc1 | 71.5% | 103% | 61% | 62.7% | 83% | 52.8% | 46% | 44% | 60.2% | 73.9%
Cc1[nH]c(C2CC(c3ccc(C(F)(F)F)c(F)c3)=NN2c2ccccc2)c(C)c1C(=O)NCC(F)(F)F (stereo not given) | 76.2% | 84.6% | 82.5% | 85.6% | 91% | 74.6% | 95.7% | 75.5% | 88.6% | 96.9%
O=c1nc(-c2ccccc2)c2cc(-c3ccc(C(F)(F)F)nc3)ccc2[nH]1 | 97.8% | 111% | 117% | 101% | 105% | 96.2% | 94.8% | 97.3% | 93.1% | 108%
COc1ccc(N2CCN(C(=O)c3sc4nc(C)c(Br)c(C)c4c3N)CC2)cc1 | 102% | 102% | 76.6% | 98.9% | 87.4% | 81.9% | 93.4% | 89.2% | 93% | 104%
CCN1C(=O)N(CC)C2C1NN=c1s/c(=C3\C(=O)N(CC(C)C)c4ccccc43)c(=O)n12 (stereo not given) | 12.5% | 2.25% (active) | 14.9% | 28% | 12.1% | 27.7% | 14.9% | 27.7% | 24.7% | 51%
CO[C@H](C(=O)[C@@H](O)[C@@H](C)O)[C@@H]1Cc2cc3cc(O[C@H]4C[C@@H](O[C@H]5C[C@@H](O)[C@H](O)C(C)O5)[C@H](O)C(C)(O)O4)cc(O)c3c(O)c2C(=O)[C@H]1O[C@H]1C[C@@H](O[C@H]2C[C@@H](O[C@H]3C[C@@H](OC)[C@H](O)C(C)O3)[C@@H](O)C(C)O2)[C@H](O)C(C)O1 (stereo not given in full) | 92.8% | 11.3% | 24.5% | 24.4% | 6.61% (active) | 26.3% | -56.8% (active) | -39.5% (active) | 2.79% (active) | 3.39% (active)
CCCCCCCCCCCCCOC(=O)c1c(C)[nH]c(/C=C2\N=C(c3ccc[nH]3)C=C2OC)c1C | 4.86% (active) | 8.1% (active) | 21.2% | 48.1% | 23.9% | 27.6% | -89.1% (active) | -19.1% (active) | -56.4% (active) | 30.2%
O=C1/C(=C\c2cccc3nccnc23)SC(=S)N1CCc1ccc(O)cc1 | 101% | 116% | 89% | 94.4% | 107% | 84% | 95% | 76.4% | 94.5% | 99.5%
O=C(Nc1ccccc1N1CCCC1=O)c1oc2ccc(F)cc2c1-c1cnn(-c2ccccc2)c1 | 44.9% [50 µM] | 62.2% [50 µM] | 14.8% [50 µM] | 54.5% [50 µM] | 62.8% [50 µM] | 39.7% [50 µM] | 10.6% [50 µM] | 46.1% [50 µM] | 42.2% [50 µM] | 72% [50 µM]
CCSc1oc(C)nc1[P+](c1ccccc1)(c1ccccc1)c1ccccc1 | 92.1% | 16.7% | 35.1% | 19.3% | 20.2% | 19.6% | 1.8% (active) | 28.7% | 25.7% | 65.5%
Cc1ccc(/C=C(\C#N)n2nnc3cc(F)c(F)cc32)cc1 | 14.6% | 5.95% (active) | -15.2% (active) | 31.9% | 24.4% | 21.3% | 16.4% | 34.7% | -17.6% (active) | 39.5%
O=C1/C=C/[C@@H](O)[C@@H]2C[C@@H](O)C[C@H]2/C=C/CCC[C@H](CCO)O1 | 10% | -2.5% (active) | 33.1% | 31.4% | 20.7% | 19.6% | -94.6% (active) | 25.3% | -61.4% (active) | -3.47% (active)
Cc1cccc2c1C[C@@]1(C2=O)C(c2ccc(C(C)(C)C)cc2)=NOS1=O (stereo not given in full) | 72.1% | 98.1% | 101% | 93.5% | 88.2% | 68.8% | 90.3% | 73.8% | 76.6% | 110%
CC1(C)N=C(N)N=C(N)N1c1cccc(CCc2ccccc2)c1 | 85.8% | 14.3% | 63% | 31.3% | 38.1% | 34.6% | 12% | 24.7% | 24% | 46.3%
CC1(C)OB(O)c2cc(-c3nc4ccc5[nH]ncc5c4c4c3CCCC4)ccc21 | 38.2% | 56.3% | 75% | 90.6% | 61.8% | 41.3% | -67.9% (active) | 37.7% | 42% | 87.4%
Nc1nc(N)c2c(n1)NC(c1ccc(Cl)cc1)C1CCc3ccccc3C1=N2 (stereo not given) | 45.9% | 41.9% | 62.1% | 76.1% | 51.1% | 51.6% | 7.87% (active) | 55.2% | 56.8% | 91.3%
